# High-throughput results as filed in PubChem BioAssay.
# This is one part of a sample in which hits are shown more often than they occur.
# 12-hLO inh = 12-hLO (ALOX12) enzyme inhibition. purified 12-hLO, xylenol orange hydroperoxide absorbance. Potency, µM (top dose mostly 57.1 µM), without a hit: at the highest dose activity change, negative = inhibition, actives largely listed as inhibitors. 150,000 compounds, 0.12% hits. AID 1452; also: potency is read from the fitted curve at half-maximal effect; nearly all actives have a fitted effect of over 55% in size
# Target sequence (P18054 whole entry, looked up): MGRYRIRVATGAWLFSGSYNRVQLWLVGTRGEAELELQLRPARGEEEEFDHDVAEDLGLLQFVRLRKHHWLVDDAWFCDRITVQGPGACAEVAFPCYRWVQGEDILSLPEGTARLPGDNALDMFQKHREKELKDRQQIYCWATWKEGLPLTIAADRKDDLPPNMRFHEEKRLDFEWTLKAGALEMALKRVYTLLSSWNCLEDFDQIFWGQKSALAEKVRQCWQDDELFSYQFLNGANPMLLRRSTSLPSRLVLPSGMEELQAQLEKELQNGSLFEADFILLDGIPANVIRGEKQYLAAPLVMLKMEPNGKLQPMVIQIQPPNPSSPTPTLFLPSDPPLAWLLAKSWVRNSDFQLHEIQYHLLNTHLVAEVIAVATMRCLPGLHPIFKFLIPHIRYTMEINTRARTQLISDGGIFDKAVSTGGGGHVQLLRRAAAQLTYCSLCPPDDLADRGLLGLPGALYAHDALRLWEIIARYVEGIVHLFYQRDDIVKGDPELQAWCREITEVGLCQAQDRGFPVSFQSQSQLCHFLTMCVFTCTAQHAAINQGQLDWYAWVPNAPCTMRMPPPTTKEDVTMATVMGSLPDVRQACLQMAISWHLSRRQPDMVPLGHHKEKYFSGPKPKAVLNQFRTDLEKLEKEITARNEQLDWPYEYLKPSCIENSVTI
#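 Hydroperoxide output read as Fe(III)-xylenol orange absorbance, 573-to-405 nm ratio, after 30 min reaction with 40 uM arachidonic acid. Enzyme: 150 nM purified human 12hLO, 15 min compound preincubation; 25 mM Hepes pH 7.0, room temperature.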
# IMPase Li cell = cell-permeable IMPase inhibitors with lithium potentiation | 210,000 compounds, 0.35% hits | CHO-M1 cells, IP1 TR-FRET (IP-One), carbachol + lithium | Potency, µM (doses to about 59.4 µM), for inactives: at the top dose activity, negative = IMPase inhibition, usual class: inhibitors | AID 1457;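 also: IP1 builds up when IMPase is blocked and the TR-FRET signal falls; potency is read from the fitted curve at half-maximal effect; plate controls were basal vehicle for no effect and high inhibitor control for full effect; nearly all actives have a fitted effect of over 50% in size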
#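 IP1 accumulation measured by competitive TR-FRET in lysed CHO-M1 cells after 30 min compound exposure at 37C, with a small lithium addition to potentiate weak responses. Hill-equation AC50 from ratio and donor-channel data.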
# IMPase cell inh = membrane-permeable compound that blocks inositol monophosphatase; inhibition (IP1 accumulation), % at 46.1 µM; CHO-M1 cells, IP1 accumulation, HTRF TR-FRET ratio; 120,000 tested, under 10 active; P97697; active = well fitted curve in the direction sought with a large enough effect in the signal ratio, not every such curve was filed as active; inconclusive = small, poorly fitted or top-dose-only effect, or a change in a side signal; inactive = no such curve, though single readings can be large or run the other way; the % refers to the signal ratio;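 also: cells stimulated with carbachol in lithium chloride buffer; plate controls were DMSO basal wells for no effect and reference inhibitor wells for full effect; higher means more IMPase inhibition seen as more IP1 and lower FRET ratio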
#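 Seeded CHO-M1 cells were dosed with compound at up to 46 uM, stimulated with carbachol for 30 min, then lysed in IP-One detection reagents. Higher IP1 lowers the TR-FRET signal.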
# PNC assembly inh = inhibitors of perinucleolar compartment assembly | PC3M PTB-GFP, PNC prevalence imaging, 16 h; active compounds read low | activity change (PNC), negative = inhibition, % at 10 µM | 140,000 compounds, 3.1% hits;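 active = readout at or below -70, meaning at least 70% loss of cells showing the perinucleolar compartment, a nuclear body marking cancer cells; inconclusive = readout between -30 and a set limit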;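 also: plate controls were DMSO wells for no effect and camptothecin positive control wells for full effect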
#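 Compounds are pinned in duplicate onto adhered PC3M cells stably expressing GFP-tagged PTB and incubated 16 h at 37 C. Cells are then fixed, nuclei stained with Hoechst, and PNC-positive cells counted.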
# * marks the source's active call; other numbers are inactive results; ? = inconclusive; · = not tested or not shown; [ ] = remark or other dose. Unless noted, calls follow the shape of the dose curve; as a rule, active = well fitted curve in the direction sought with a large enough effect; inconclusive = small, poorly fitted or top-dose-only effect, or another doubt; inactive = no such curve, though single readings can be large; an effect the other way counts as inactive or inconclusive. Unless noted, % is scaled to controls: 0 for no effect and ±100 for the full control effect.
SMILES,12-hLO inh,IMPase Li cell,IMPase cell inh,PNC assembly inh
CCOC(=O)Nc1nc(-c2ccccc2)c(C(=O)c2ccccc2)s1,-1.7%,?,-6.6,-82.9*
CCCn1c(N)c(Sc2ccc(Cl)cc2)c(=O)n(CCC)c1=O,-5.9%,19.3%[38.3 µM],8.0,-15.2
O=C(C(Cc1ccccc1)N1C(=O)c2ccccc2C1=O)N1CCc2ccccc21 (stereo unspecified),0.6%,15.8%,0.4,-100.0*
CCOC(=O)c1sc(NC(=O)CSc2nnnn2-c2ccc(C)cc2C)nc1C,-2.9%,10µM*,8.5,-24.6
O=C(Nc1nnc(CSCc2ccccc2F)s1)c1cccc([N+](=O)[O-])c1,-1.7%,10.5%,0.1,-100.0*
COc1ccc(S(=O)(=O)Cc2ccc(C(=O)N3CCC(C(N)=O)CC3)o2)cc1,6.7%,-1.7%[38.3 µM],-3.6,-85.1*
O=C(O)CCN1C(=O)C2C3CC(C2C1=O)C1C(c2ccccc2)c2sc(=O)[nH]c2SC31 (stereo unspecified),·,-3.4%,·,·
CC(=O)c1c(C)[nH]c(C(=O)OCC(=O)Nc2cccc(S(=O)(=O)N3CCCC3)c2)c1C,7.8%,12.3%,21.5,-14.6
Cc1ccc(NC(=S)N/N=C/c2c(Cl)cccc2Cl)c(C)c1,?,6.6%,12.6,-98.3*
c1ccc2sc(Nc3nc4cc5c(cc4s3)OCO5)nc2c1,1.1%,-10.9%,·,-123.8*
CN(c1cccc(NC(=O)CN(c2ccc(Cl)c(Cl)c2)S(=O)(=O)c2ccccc2)c1)S(C)(=O)=O,-2.9%,1.1%,12.9,-100.0*
CCc1ccc2oc(-c3cc(N)cc(C)c3O)nc2c1,-13.6%,16.2%[38.3 µM],-0.2,-107.1*
COC(=O)N[C@H](c1ccccc1)C(C(C)=O)C(=O)OC (stereo partly specified),-0.2%,14.8%,·,·
Cc1cc(C)c2c(=O)[nH]n(C(C)C)c2n1,4.0%,23.2%[38.3 µM],6.0,?
N#CC1=C(N)Oc2cc(N)ccc2C1c1ccc(F)cc1 (stereo unspecified),-9.9%,27.4%[38.3 µM],5.4,?
CCOC(=O)CNS(=O)(=O)c1ccc(C)cc1,-2.8%,-2.5%,·,-113.4*
Cc1cc(C)c(C(N)=O)c(Nc2ccc3c(c2)OCCO3)n1,1.1%,1.0%,-3.7,-100.0*
COc1cc([C@H]2[C@@H]3CCCC[C@]3(O)CCN2CC(=O)Nc2ccc(C)cc2)ccc1O,-11.5%,-1.4%[38.3 µM],11.0,-100.0*
Cc1cccc2nc(-c3cccc(NC(=O)Cc4ccccc4)c3)cn12,1.0%,4.4%,·,-109.0*
CCCCN=CC1=C(O)C(C(=O)OC)C(C)(C)CC1=O (stereo unspecified),3.7%,13.1%[38.3 µM],3.1,-85.7*
COc1cc(C(=O)Nc2ccccc2N2CCN(S(C)(=O)=O)CC2)cc(OC)c1OC,-5.8%,-0.6%[38.3 µM],-5.9,5.2
BrC(Br)C(Br)Br,1.5%,8.7%,·,·
N#Cc1cnn2cc(-c3ncc(C(F)(F)F)cc3Cl)cnc12,-4.6%,35.0%[38.3 µM],-2.0[1.84 µM],?
O=C(c1ccc(Cl)c(S(=O)(=O)N2CCOCC2)c1)N1CCCCC1,·,-0.7%,·,·
Oc1c(C(Nc2nc3ccccc3s2)c2ccco2)ccc2cccnc12 (stereo unspecified),-14.2%,3.8%[38.3 µM],1.4,9.8
SMILES,12-hLO inh,IMPase Li cell,IMPase cell inh,PNC assembly inh
CC(=O)/C=C\c1cn(-c2ncc(C(F)(F)F)cc2Cl)c2ccccc12,-5.4%,5.0%[38.3 µM],5.4[1.84 µM],-124.4*
Cc1[nH]c2ccccc2c1Cc1nnc(SCCC#N)o1,3.9%,6.2%,-2.5,-100.0*
Cc1noc(C)c1S(=O)(=O)N1CCN(C(c2ccccc2)c2ccc(Cl)cc2)CC1 (stereo unspecified),-4.1%,18.0%[38.3 µM],0.3,-89.9*
Cc1noc(C)c1-c1ccc2ncnc(N(C)Cc3ccco3)c2c1,2.0%,-8.3%,·,·
CN(c1ccc(C(=O)NCC2CCCO2)cc1)S(C)(=O)=O (stereo unspecified),6.7%,59.9%[38.3 µM],5.9,-87.1*
COc1ccc(C(=O)NNC(=O)C(=O)NCc2ccccc2)cc1,·,-6.8%,·,·
Cc1cc(S(=O)(=O)N(Cc2ccccc2)Cc2ccc(N(C)C)cc2)ccc1-n1cnnn1,2.9%,14.6%,19.9,-118.9*
Cc1c(NC(=S)NC(NC(=O)C(C)(C)C)C(Cl)(Cl)Cl)c(=O)n(-c2ccccc2)n1C (stereo unspecified),-0.1%,-2.1%,·,3.6
CCN(CC)C(=O)c1sc(N)c(C#N)c1C,-2.9%,-0.1%[38.3 µM],-0.1,-94.9*
CCOC(=O)c1ccc(Oc2nc(OC)nc(N(C)C)n2)cc1,0.3%,6.7%,0.8,-93.3*
CCCCC/C=C\C[C@@H](O)/C=C/C=C/C=C\[C@@H](O)CCCC(=O)O,-4.8%[0.00818 µM],-11.6%,·,·
Cc1c(N=C(N)/N=C(\N)Nc2ccc(Br)cc2)c(=O)n(-c2ccccc2)n1C,-1.2%,12.5%,17.8,15.5
CC1CCCN(C(=O)CSc2nc3ccccc3o2)C1 (stereo unspecified),-6.2%,-4.5%[38.3 µM],3.8,24.6
O=C(CSC1=NCCN1)NC(c1ccccc1)c1ccccc1,·,13.6%,·,·
CCCCn1c(SCC(=O)N2CCN(c3ccccc3)CC2)nc2ccsc2c1=O,-12.2%,·,7.1,-111.9*
Cc1sc2ncnc(NCC3(N4CCOCC4)CCCCC3)c2c1C,-1.6%,45.6%[38.3 µM],-2.7,7.1
CCN(CC)CCCNC(=O)C1c2ccccc2C(=O)N(CCOC)C1c1ccc(F)cc1 (stereo unspecified),·,6.9%,·,·
CC(C)(C)N(NC(=O)OCc1ccccc1)C(=O)c1ccccc1,-2.3%,-2.3%,·,-80.4*
Cc1cc(C(=O)COC(=O)c2ccc(CO)cc2)c(C)n1CC1COc2ccccc2O1 (stereo unspecified),-2.8%,18.9%,·,?
CC1=C(C(=O)N2CCOCC2)C(c2c(F)cccc2F)NC(=O)N1 (stereo unspecified),·,0.2%,·,·
COc1ccc(Cl)cc1NC(=O)C1CCCN(S(=O)(=O)c2cccc3nonc23)C1 (stereo unspecified),1.9%,1.0%,-5.6,-100.0*
O=C(N/N=C\c1ccc(F)cc1)c1cc(OCC(F)(F)F)ccc1OCC(F)(F)F,-8.5%,10.7%[38.3 µM],3.8,-86.7*
CC(C)C1CC(c2ccccc2)(C(CN)CO)CCO1 (stereo unspecified),·,9.5%,·,·
Cc1ccc2cc3cc(C(=O)NCCN4CCOCC4)oc3nc2c1,0.2%,4.3%,-3.7,-100.0*
N=c1c2c(n(Cc3ccc(Br)cc3)c3c1CCC3)CCCC2,1.8%,3.8%,·,-123.3*
Cc1ccccc1OCC(=O)Nc1cccc(N(C)S(C)(=O)=O)c1,0.1%,-9.7%[38.3 µM],?,6.6
CCc1c(C)nc2ncnn2c1Nc1ccc(C(C)=O)cc1,0.9%,47.8%[38.3 µM],-2.9,-111.4*
Cc1ccc(C)c(NS(=O)(=O)c2cc(C(N)=O)ccc2C)c1,-6.3%,7.5%[38.3 µM],-2.3,-80.7*
